# In publication PMC4336329 (PLoS ONE, 2015):
# Hit rate of the full screen: of about 310,000 compounds, about 2,200 (0.71%) showed an effect of 50% or more. Effects have a minus sign here. What follows is part of a selection rich in strong results, with near analogues and random picks from the rest.
# Target: human ether-à-go-go-related gene (hERG) potassium channel (human, UniProt Q12809)
# Assay: primary screen, population patch clamp on CHO cells stably expressing hERG; higher = less effect of the substance
# Sequence of human ether-à-go-go-related gene (hERG) potassium channel (Q12809 whole entry, looked up): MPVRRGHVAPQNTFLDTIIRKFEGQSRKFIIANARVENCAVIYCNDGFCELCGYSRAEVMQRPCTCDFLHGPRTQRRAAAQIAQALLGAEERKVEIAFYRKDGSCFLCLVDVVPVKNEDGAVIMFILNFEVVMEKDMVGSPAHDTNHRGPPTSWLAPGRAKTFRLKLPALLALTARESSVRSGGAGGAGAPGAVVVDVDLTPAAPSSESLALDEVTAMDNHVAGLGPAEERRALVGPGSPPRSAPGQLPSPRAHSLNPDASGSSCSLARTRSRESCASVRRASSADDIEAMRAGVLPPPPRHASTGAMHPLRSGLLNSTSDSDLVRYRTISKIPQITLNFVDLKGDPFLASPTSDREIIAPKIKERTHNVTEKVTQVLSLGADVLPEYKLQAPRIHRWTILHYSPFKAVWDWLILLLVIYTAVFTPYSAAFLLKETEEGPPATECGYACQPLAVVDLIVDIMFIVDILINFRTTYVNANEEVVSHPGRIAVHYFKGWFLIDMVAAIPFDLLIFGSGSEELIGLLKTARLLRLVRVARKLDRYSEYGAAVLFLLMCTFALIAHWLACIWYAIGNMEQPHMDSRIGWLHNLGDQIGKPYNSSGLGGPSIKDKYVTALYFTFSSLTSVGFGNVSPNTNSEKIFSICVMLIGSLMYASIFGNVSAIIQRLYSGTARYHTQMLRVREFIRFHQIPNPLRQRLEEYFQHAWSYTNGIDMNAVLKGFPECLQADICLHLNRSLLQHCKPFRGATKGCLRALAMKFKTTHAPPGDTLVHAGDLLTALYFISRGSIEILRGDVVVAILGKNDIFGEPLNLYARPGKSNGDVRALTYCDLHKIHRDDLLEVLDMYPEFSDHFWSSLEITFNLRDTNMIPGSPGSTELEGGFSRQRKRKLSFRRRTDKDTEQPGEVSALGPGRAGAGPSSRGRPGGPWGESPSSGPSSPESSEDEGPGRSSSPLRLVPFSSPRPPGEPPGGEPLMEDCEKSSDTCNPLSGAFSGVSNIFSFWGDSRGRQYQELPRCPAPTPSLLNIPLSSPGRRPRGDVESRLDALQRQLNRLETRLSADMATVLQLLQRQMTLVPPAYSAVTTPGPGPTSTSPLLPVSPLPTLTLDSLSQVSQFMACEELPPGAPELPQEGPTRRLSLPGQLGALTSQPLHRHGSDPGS
row,Structure (SMILES),"hERG current change (%, negative = inhibition) at 1uM [%]"
1,COc1ccc(CCC(=O)N2CCN(c3ccccc3)CC2)cc1OC,13.5
2,O=C1OCCC1Sc1nc2ccccc2c(=O)n1Cc1ccccc1 (stereo not shown),-64.6
3,COc1ccc(CNC(=O)c2cc(COc3c(F)cccc3F)on2)cc1OC,7.12
4,COc1ccccc1CCNCc1ccc(OC)c(OCc2ccccc2)c1,-29.4
5,CCOc1ccccc1CN1CCN(Cc2ccc(C)o2)CC1CCO (stereo not shown),-9.63
6,Cc1ccccc1OCC(O)Cn1c(=N)n(CCN2CCOCC2)c2ccccc21.Cl (stereo not shown),-25.3
7,O=C(CN1CCN(C(=O)c2ccccc2F)CC1)Nc1ccc(Br)cc1,-56.5
8,COc1ccccc1N(CC(=O)NC1CCCC1)C(=O)CCC(=O)Nc1cc(C)on1,8.06
9,O=[N+]([O-])c1cccc(/C=N/NC2=NCCCCC2)c1,-70.9
10,Cl.OC(COCc1ccc(Cl)cc1)CN1CCc2ccccc2C1 (stereo not shown),-27.3
11,COc1ccccc1N1C(=O)[C@@H]2[C@H](C1=O)[C@H](C(=O)c1ccc(OC(C)=O)cc1)N1N=CC=C[C@@H]21,15.9
12,Fc1cccc(Cc2noc(CN3CCSCC3)n2)c1,17.3
13,C=CCN=C1SC(C)C(=O)N1S(=O)(=O)c1ccccc1 (stereo not shown),4.31
14,COc1ccccc1N1CCN(C(=O)c2cc(=O)c3cc(C)ccc3o2)CC1,-8.99
15,Cc1ccc(-n2nnnc2SCC(=O)NCC2(N3CCCCC3)CCCCC2)c(C)c1,-201
16,CN1CCN(c2cnn(-c3ccccc3)c(=O)c2Br)CC1,13.2
17,CCCCCc1nnc(NC(=O)C2=COCCO2)s1,6.91
18,Cc1c(N=C/C=C2\N(C)c3ccccc3C2(C)C)c(=O)n(-c2ccccc2)n1C,-15.5
19,Cc1ccc(CS(=O)(=O)c2ncn[nH]2)cc1,21
20,CN(C)CCCOc1ccc2c(c1)Sc1ccccc1CC2=O.Cl,-53.3
21,O=C(NCCCn1ccnc1)C(=O)c1c[nH]c2ccccc12,3.2
22,CN1C[C@H](CNC(=O)OCc2ccccc2)C[C@@H]2c3cccc4c3c(cn4C)C[C@H]21,-1.63

row,Structure (SMILES),"hERG current change (%, negative = inhibition) at 1uM [%]"
1,COC(=O)c1cc(Br)c(=O)n(CCc2ccc(F)cc2)c1,-3.04
2,O=C(Nc1ccc(Oc2ccc(Cl)cc2)cc1)c1ncn[nH]1,2.59
3,COc1ccc(CCn2c(=N)c(C(=O)NCc3ccco3)cc3c(=O)n4cccc(C)c4nc32)cc1,-76.6
4,CC(C)Sc1nnc(-c2ccc(S(=O)(=O)N3CCOCC3)cc2)n1C,7.81
5,COc1ccc(N(CC(O)CN2CCCCC2)S(=O)(=O)c2ccc(C)cc2)cc1 (stereo not shown),-82.9
6,COc1ccccc1/C=C1\SC(=O)N(CCC(=O)N2CCCCC2CCO)C1=O (stereo not shown),14.7
7,O=C(Nc1cccc(F)c1)N1CCC(n2c(=O)[nH]c3ccccc32)CC1,2.25
8,CCOc1ccc(C(=O)n2cnnc2N)cc1,16.9
9,COc1ccc([N+](=O)[O-])cc1NS(=O)(=O)c1ccc(Cl)c(C(=O)Nc2sc3c(c2C#N)CCCCC3)c1,17.4
10,O=C(CCS(=O)(=O)c1ccc2c(c1)NC(=O)CO2)NCCc1ccccc1,9.02
11,Cc1ccc(NC(=O)CSc2sc3c(O)cc(=O)[nH]c3c2C#N)cc1C,0.874
12,N#Cc1cc2[nH]c3ccccc3c2[n+](-c2ccc([N+](=O)[O-])cc2)c1N.[Cl-],-28.7
13,COCCNC(=S)NNC(=O)c1cc(C2CC2)nc2ccccc12,14.8
14,COc1cc(NC(=O)CSc2ncnc3scc(-c4ccccc4)c23)c(C(=O)O)cc1OC,11.2
15,COc1ccc(C2SCC(=O)N2CCc2ccc(OC)c(OC)c2)cc1 (stereo not shown),-1.68
16,COc1c(C)cc(Br)cc1C(=O)Nc1cccc(-c2nc3ncccc3o2)c1,-7.42
17,CCN(CC)C(=O)C1CCN(S(=O)(=O)c2ccc3oc4ccccc4c3c2)CC1,16.7
18,COCCN(CC1CCCN(C2Cc3ccccc3C2)C1)C(=O)CCSC (stereo not shown),-4.27
19,Cc1cc(C(=O)N2CC(C)CC(C)C2)n(-c2ccccc2)n1 (stereo not shown),16.6
20,CCO/C=C/C(O)(CNC(=O)COc1ccccc1F)C(F)(F)F (stereo not shown),19.8
21,CCc1nnc(NC(=O)C2CCCN2C(=O)Nc2ccc(C)cc2)s1 (stereo not shown),8.89
22,CCCCCc1nc2c(c3c1CCCC3)CCCC2,-51.7

row,Structure (SMILES),"hERG current change (%, negative = inhibition) at 1uM [%]"
1,CCCCN(C)Cc1c(O)ccc2c(-c3ccccc3)cc(=O)oc12,-4.52
2,O=C(Oc1ccc(N(C(=O)c2ccncc2)S(=O)(=O)c2cccs2)cc1)c1ccncc1,11.4
3,Cl.OC(COc1ccc(Cl)cc1)CN1CCN(c2ccccc2)CC1 (stereo not shown),0.0675
4,Cc1nn(-c2ccccc2)c(Cl)c1/C=C(\CC(=O)O)c1nc2ccccc2s1,2.95
5,COc1cc(OC)c(CN2CCC(CO)(CCOc3ccccc3)CC2)c(OC)c1,-87.7
6,COc1ccc(CCN(C)C2CCCN(S(=O)(=O)c3ccccc3F)C2)cc1OC (stereo not shown),-45.9
7,O=C(CCCc1ccccc1)NCc1ccc2c(c1)OCO2,8.58
8,COCCCNC(=S)N1CCN(c2ccccc2)CC1,18.3
9,CN(C)C=Nc1nonc1-c1ccc(Cl)cc1,11.2
10,Cl.O=[N+]([O-])c1ccc(CN2CCN(c3ccc4ccccc4n3)CC2)cc1,-1.76
11,COc1cccc(CC2(CO)CCCN(Cc3cn[nH]c3-c3ccc(F)cc3)C2)c1 (stereo not shown),6.39
12,CN(C)CCCNC(=O)/C(=C\c1ccc(-c2cccc([N+](=O)[O-])c2)o1)NC(=O)c1ccccc1,-77.9
13,O=S(=O)(NCC(c1cccnc1)N1CCN(Cc2ccccc2)CC1)c1ccc(Cl)cc1 (stereo not shown),-60.6
14,CCCc1cc(=O)oc2c(C)c(OCC(=O)NCCN3CCOCC3)ccc12,-6.02
15,O=C(c1ccco1)N1CCN(C(=O)C2CCN(S(=O)(=O)c3cccs3)CC2)CC1,-26.1
16,S=c1[nH]cnc2scc(-c3ccc(Cl)cc3)c12,10.5
17,CC(NC(=O)c1cccc(S(=O)(=O)N(C)C)c1)c1nc2ccccc2[nH]1 (stereo not shown),9.08
18,Cc1csc(Sc2ccc(S(=O)(=O)N3CCCC3)cn2)n1,-2.28
19,COc1ccc(CN2CCC(C(=O)c3ccc(F)cc3)CC2)cc1,-81
20,COc1ccc(CNCCc2ccc(Cl)cc2Cl)cc1,13.2
21,O=C(OCc1nnc(-c2ccc([N+](=O)[O-])cc2)o1)C1CCN(C(=O)c2ccc(F)cc2)CC1,-71.4
22,COc1ccc(C[C@H]2CN3C(=NC[C@@H]3Cc3ccccc3)N2CCNC(=O)c2ccc(C)c(Br)c2)cc1,-16.7

row,Structure (SMILES),"hERG current change (%, negative = inhibition) at 1uM [%]"
1,Cn1c(CSCc2ccccc2)nnc1SCC(=O)Nc1nccs1,-17.6
2,CCc1ccc(NC(=O)Nc2cccs2)cc1,21.2
3,COc1cc(/C=N/NC(=O)c2ccccc2)ccc1O,-5.66
4,O=C(CN1CCN(CC(=O)Nc2ccc3c(c2)OCO3)CC1)Nc1ccc(F)cc1,-83.5
5,O=C(CN1CCN(c2ccc(F)cc2)CC1)Nc1ccc(-n2cnnn2)cc1,8.42
6,CCOC(=O)C1(CC2CC2)CCN(Cc2ccc(OC)cc2F)CC1,-73.3
7,COc1ccc(C(c2sc3nc(C)nn3c2O)N2CCN(Cc3ccccc3)CC2)cc1OC (stereo not shown),3.82
8,Cc1ccc(NC(=S)N2CCN(c3ccccn3)CC2)c(C)c1,12.7
9,CN1CCN(C(=O)/C(=C/c2cccc([N+](=O)[O-])c2)NC(=O)c2ccccc2)CC1,-46.5
10,CCOc1ccc2oc(C(=O)NCc3ccccc3CN3CCCC3)c(C)c2c1,-12.2
11,Fc1ccc(NCc2ccccc2F)cc1Cl,-76.5
12,O=C(c1cc(F)ccc1F)C1CCCN(Cc2cccc(Cl)c2)C1 (stereo not shown),8.46
13,CCOC(=O)CC1C(=O)NCCN1S(=O)(=O)c1ccc(Br)cc1 (stereo not shown),6.26
14,CN1CCCN(C(=O)/C=C/c2ccc(F)cc2)CC1,-5.11
15,CCOC(=O)C1(Cc2ccccc2)CCN(Cc2cccn2-c2nccs2)CC1,-69.8
16,COc1cc(S(=O)(=O)Nc2ccccc2N2CCCCC2)ccc1NC(C)=O,-4.5
17,O=C(COC(=O)c1ccc2ccccc2n1)c1ccc(F)cc1,-5.55
18,CCC1(C)Cc2ccccc2-c2nc3n(c(=O)c21)CCS3 (stereo not shown),12
19,O=C(O)c1ccc(SCc2cnc(Cl)s2)cc1,-79.6
20,COCCNc1c(-c2cc3ccc(C)c(C)c3[nH]c2=O)nc2ccccn12,-77
21,CCOc1ccc(Cc2noc3c2C(=O)CCC3)cc1OCC,23.3
22,O=C(Cn1nc(Br)nc1Br)c1ccccc1,10.2
